Bioassay records (PubChem)
An excerpt weighted towards active compounds, which were near 1.5% of everything screened.
AID504770 – growth inhibitors of E. coli YBA685 in a screen for V. cholerae RctB (chromosome II replication) inhibitors; E. coli YBA685 rctB-dependent plasmid, OD600 growth, 3 h; active compounds read low; hit rate 0.27% among 130,000; z-score (no concentration beside the values); AID 504770; in the data active = z-score below about -2, passing the limit was not always enough
PV pol inh – poliovirus RNA polymerase inhibition | P03300 | poliovirus polymerase elongation, fluorescence polarization; active compounds read low | % elongation, % (compound at 16.7 µg/mL) | hit rate 0.66% among 150,000 | AID 588519; in the data active = % elongation below about 90%
Mtb MbtI inh – blocks the Mycobacterium tuberculosis siderophore enzyme MbtI; P9WFX0; purified MbtI enzyme, fluorescence intensity read-out; inhibition, % (test concentration not listed); hit rate 0.89% among 100,000; AID 493033; in the data active = inhibition mostly above about 56%, no sharp cut-off; inactive = mostly below about 77%
Target sequence (P9WFX0 whole entry, looked up): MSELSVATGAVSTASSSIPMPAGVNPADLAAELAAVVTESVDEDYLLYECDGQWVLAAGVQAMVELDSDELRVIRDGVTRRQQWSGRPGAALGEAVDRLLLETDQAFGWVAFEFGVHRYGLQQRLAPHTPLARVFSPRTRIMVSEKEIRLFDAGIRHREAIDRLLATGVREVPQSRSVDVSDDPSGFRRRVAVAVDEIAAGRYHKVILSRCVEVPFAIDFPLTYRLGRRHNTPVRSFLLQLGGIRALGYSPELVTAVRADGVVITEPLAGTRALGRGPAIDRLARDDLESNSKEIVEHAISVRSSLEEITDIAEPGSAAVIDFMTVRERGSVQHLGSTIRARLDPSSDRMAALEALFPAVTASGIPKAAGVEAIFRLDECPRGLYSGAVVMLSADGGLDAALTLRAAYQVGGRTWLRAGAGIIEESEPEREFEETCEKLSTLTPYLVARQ
MenB inh – inhibitors of Mycobacterium tuberculosis MenB enzyme. inhibition, % (no concentration beside the values). MenB enzyme assay, absorbance read-out. hit rate 0.43% among 100,000. AID 540299. P9WNP5; in the data active = inhibition above about 21%, passing the limit was not always enough
* = called active by the depositor; i = inactive; · = not tested or not shown; ! = not confirmed by another sample.

SMILES | AID504770 | PV pol inh | Mtb MbtI inh | MenB inh
CCC(C)CCCNc1n[nH]c(=S)s1 (centres undefined) | 0.3 | 96 | 98* | -19
O=C(CN1CCCC1c1ccc2c(c1)OCCCO2)Nc1ccc(S(=O)(=O)N2CCCCC2)cc1 (centres undefined) | 0.05 | 106 | -12 | -10
CCN(CC)CCNCc1ccc(-c2ccccc2)o1 | -0.2 | 102 | 11 | 33*
NC(=O)Cn1c(CN2CCCC2c2ccc3c(c2)OCCCO3)nc2ccccc2c1=O (centres undefined) | 0.05 | 96 | 0 | -7
Cc1cc(N)cc(C(=O)O)c1O | 1.2 | 99 | 10 | 37*
COC(=O)c1c(-c2cccs2)csc1NC(=O)COc1ccc(C(C)C)cc1 | · | 70* | · | ·
Cn1nccc1N1C(=O)C2=C(SCCS2)C1=O | 0.3 | · | · | ·
CCOP(C)(=O)/C(C#N)=C(\O)c1cc(OC)c(OC)c(OC)c1 (centres undefined) | -0.75 | 102 | 1 | -2
CCCCc1c(C(=O)O)cccc1C(=O)O | 0.85 | 102 | -4 | 27*
CSc1scc2c1C(=O)/C(=C/N(C)C)CC2 | 0.25 | 63* | 21 | -25
CCCCNC(=O)CSc1nc(-c2ccc(OC)cc2)cc(C(F)(F)F)n1 | · | 105 | · | ·
CCc1ccccc1NC(=O)CCC(=O)O | 0.6 | 100 | -9 | 32*
O=C1CC(Sc2ccccn2)C(=O)N1c1ccccc1 (centres undefined) | 0.25 | · | · | ·
COC(=O)c1ccc(NC(=O)C(C)Sc2nc3c(c(=O)[nH]2)CCCC3)cc1 (centres undefined) | -0.6 | 102 | 81* | -6
CC12CN3CC(C)(C1O)C(O)C(C)(C3)C2O (centres undefined) | -0.3 | 86* | -6 | -11
Cn1c(=S)[nH]c2cc(S(N)(=O)=O)ccc21 | 0.25 | 90* | 67 | -9
S=c1[nH]nc(C2COc3ccccc3O2)o1 (centres undefined) | -0.65 | 98 | 73*! | -121
Cc1cccc(C(N)=S)c1 | -0.2 | 98 | 62* | -17
Cc1cccc(NC(=O)c2ccc(=O)[nH]c2)c1 | -1.2 | 103 | 5 | ·
Cc1nn(CC(C)C)c(Cl)c1C(=O)N1CCc2ccccc2C1 | -0.8 | 97 | 0 | 15
N#CC1=C2C=CC=CN2/C(=C\c2cn(-c3ccccc3)nc2-c2cccs2)C1=O | 0.2 | 95 | 1 | -22
O=C(O)c1c[nH]c(=O)cc1C(F)(F)F | -0.15 | 101 | 89 | -7
NCc1ccc(C(=O)O)o1 | 0.75 | 100 | -7 | -22
CC(C)c1ccc(C2C(C#N)=C(N)SC(N)=C2C#N)cc1 | 0.05 | 45 | · | -31
O=S(=O)(Nc1ccccc1OC(F)F)c1ccc2nnn(O)c2c1 | 1.3 | 104 | -9 | -15
SMILES | AID504770 | PV pol inh | Mtb MbtI inh | MenB inh
CSc1nsc(SC)c1NC(=O)OCCc1ccccn1 | 0.5 | · | · | ·
Cc1sc(NC(=O)Cn2nc(C(F)(F)F)cc2C)c(C(N)=O)c1C | 0.05 | 68* | · | 3
O=C(NC1Cc2ccccc2C1)c1ccc2c(c1)OCCCO2 | -0.65 | · | · | ·
Cc1sc(NC(=O)C2CC2)c(C#N)c1C | -0.7 | 95 | 90* | -50
CN(C)c1nc(N)c(C#N)c(CC#N)c1C#N | 0.5 | 80* | 6 | 16
Oc1ccc(C(=S)N2CCOCC2)cc1 | 1.5 | 101 | 52 | -7
COc1ccc(C(=O)Nc2nc3c(s2)Cc2cc(OC)ccc2-3)cc1 | · | 67* | · | ·
N#CC1=C(N)SC(N)=C(C#N)C1c1ccc(O)cc1 | -2.1 | 92 | 83* | -174
S=c1[nH]nc(NCCc2ccc(Cl)cc2)s1 | -0.15 | · | · | ·
CC(C)CNS(=O)(=O)c1ccc2nc(NC(=O)c3ccccn3)sc2c1 | 1.8 | 107 | 68* | -89
Oc1ccc(C(=S)N2CCN(c3cccc(Cl)c3)CC2)cc1 | 1.4 | 102 | 59* | -40
C=CCn1c(COc2ccccc2)n[nH]c1=S | -0.65 | 104 | · | -40
CCN1CCN(CCC(=O)Nc2ccc(-c3ccccc3)cc2)CC1 | -0.4 | 100 | 14 | ·
COc1ccc2c(c1)Cc1sc(NC(=O)c3ccccc3)nc1-2 | 0.6 | · | · | ·
O/N=C1/CCCc2nn(-c3ccccc3)nc21 | 0.15 | 62* | · | 18
COc1ccc2c(c1)Cc1sc(NC(=O)c3cccc(F)c3)nc1-2 | · | 90 | · | ·
CCc1ccc(N2C(=O)CC(Sc3ccccc3N)C2=O)cc1 (centres undefined) | 1.4 | 98 | -1 | -4
NC(=S)NCCc1ccccc1 | -0.25 | 86* | 83* | -50
Cc1nn(Cc2ccccc2)c(C)c1CC(=O)O | -0.05 | 101 | -4 | 5
N#CSc1ccc(N)cc1 | -1.5 | 99 | 6 | ·
CN1CCN(c2ccc(Nc3ccnc4cc(Cl)ccc34)cc2Cl)CC1 | -0.25 | 89* | · | 0
COc1ccc(-c2nc(CN3CCCC3c3cccs3)cs2)cc1OC (centres undefined) | -0.35 | 102 | 30 | 15
CNC(=S)NNc1ncc(C(F)(F)F)cc1Cl | -0.25 | 101 | 24 | -4
S=c1[nH]c2ccccc2n1C1CCCCC1 | 0.3 | 100 | 98* | -14
S=C(S)N1CCCC1 | -3.5* | 108 | 96* | -60
SMILES | AID504770 | PV pol inh | Mtb MbtI inh | MenB inh
CC(C)CC(=O)N1CCN(C(=O)C2CC2)CC1 | 1.4 | 104 | -1 | -65
Cc1ccc2nc(COC(=O)c3ccc4c(c3)OCCO4)cc(=O)n2c1 | 0.2 | 98 | 42 | 1
CSc1n[nH]c(N)c1C#N | -0.9 | 103 | -6 | -67
COC(=O)C1=NNC2(c3ccc(C)cc3)C(=O)N(c3ccc(C)cc3)C(=O)C12 (centres undefined) | 1.5 | 102 | -12 | 36*
NNC(=O)c1cc2ccccc2[nH]1 | -0.35 | 100 | 16 | 4
Cc1ccc(N)cc1N(C)C | 0.25 | 100 | -4 | -13
C1CCN(SN2CCCCC2)CC1 | -0.4 | 78* | · | -67
O=C(OCC(=O)N1CCc2ccccc2C1)c1ccccc1 | -0.45 | 84* | 3 | -23
CC1CC(C)CN(CCN)C1 (centres undefined) | -0.25 | 101 | -6 | 52*
CCn1ncc(Cl)c(Cl)c1=O | -1 | 77* | · | -13
O=C(Nc1ccc(F)c(F)c1)c1cnn(-c2ccccc2)n1 | -0.4 | 90* | 29 | -43
O=c1cc(-c2ccccc2)ss1 | -0.4 | 82* | 53* | -14
Cn1nc(-c2ccccn2)sc1=S | 1.5 | 100 | 1 | -28
O=c1c2ccccc2nc2ccccn12 | 0.8 | 101 | 108 | -2
O=C1CSc2sc(=S)sc2S1 | -0.8 | 88* | 47 | -121
O=C(N=C=S)c1ccc2ccccc2c1 | -1.1 | 75* | i | -67
Cc1ccc(C(=O)CSC2=NCCCCC2)cc1 | -0.85 | 93 | 16 | 33*
CCOC(=O)C1CCCN(Cn2nnn(-c3ccc(OC)cc3)c2=S)C1 (centres undefined) | 0.55 | 79* | 63* | 11
Cc1[nH]nc2c1C(c1ccco1)N(C)C2=O (centres undefined) | -0.05 | 101 | -7 | -14
